This note sets out measurements from PubChem BioAssay AID485346 (Sanford-Burnham Center for Chemical Genomics, 2010).

In all, about 330,000 compounds went through this assay and about 10,000 (3%) were called active.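 How the source made its calls: active means inhibition of at least 50% at 8 µM in the primary screen; inactive means the rest.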 Only a selection was taken, and actives are over-represented in it overall.

In the experiment the target is Protein Mdm4 (Homo sapiens) + E3 ubiquitin-protein ligase Mdm2 (Homo sapiens) (UniProt O15151+Q00987). The experiment is described as follows: disruptors of Mdm2/MdmX RING complex – cell-based, luminescence, split luciferase, SaOS-2, uHTS, primary screen (AID 485346). The conditions noted are these: SaOS-2 split-luciferase Mdm2/MdmX complementation, at 8 µM, hits give high values.
Sequence of Protein Mdm4 (Homo sapiens) + E3 ubiquitin-protein ligase Mdm2 (Homo sapiens) (O15151 whole entry, looked up): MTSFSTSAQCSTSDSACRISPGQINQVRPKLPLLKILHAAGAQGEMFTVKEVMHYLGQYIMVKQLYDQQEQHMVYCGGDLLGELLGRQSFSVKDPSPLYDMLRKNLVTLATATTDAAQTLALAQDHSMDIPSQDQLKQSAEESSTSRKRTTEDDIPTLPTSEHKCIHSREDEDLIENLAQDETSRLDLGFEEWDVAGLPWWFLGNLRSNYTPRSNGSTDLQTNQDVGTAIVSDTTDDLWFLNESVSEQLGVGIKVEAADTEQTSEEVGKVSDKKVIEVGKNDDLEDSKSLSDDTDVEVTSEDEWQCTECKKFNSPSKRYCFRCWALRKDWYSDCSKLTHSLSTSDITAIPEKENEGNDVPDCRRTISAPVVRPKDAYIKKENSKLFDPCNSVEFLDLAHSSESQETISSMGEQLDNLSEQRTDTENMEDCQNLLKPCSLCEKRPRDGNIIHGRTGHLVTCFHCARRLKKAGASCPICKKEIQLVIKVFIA
Sequence of Protein Mdm4 (Homo sapiens) + E3 ubiquitin-protein ligase Mdm2 (Homo sapiens) (Q00987 whole entry, looked up): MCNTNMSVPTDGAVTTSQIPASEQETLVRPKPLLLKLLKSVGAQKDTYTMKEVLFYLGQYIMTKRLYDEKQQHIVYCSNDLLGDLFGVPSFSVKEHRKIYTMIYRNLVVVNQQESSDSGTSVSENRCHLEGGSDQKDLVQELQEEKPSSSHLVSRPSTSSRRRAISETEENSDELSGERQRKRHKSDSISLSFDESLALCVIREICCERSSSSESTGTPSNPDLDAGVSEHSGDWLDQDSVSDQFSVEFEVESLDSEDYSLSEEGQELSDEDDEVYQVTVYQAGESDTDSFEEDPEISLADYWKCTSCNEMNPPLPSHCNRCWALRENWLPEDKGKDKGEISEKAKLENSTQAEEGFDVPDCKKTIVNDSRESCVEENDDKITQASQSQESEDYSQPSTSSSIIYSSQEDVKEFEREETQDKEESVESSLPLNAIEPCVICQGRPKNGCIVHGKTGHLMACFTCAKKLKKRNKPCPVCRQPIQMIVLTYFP
As to `CC(C)(Oc1ccc(C2CC2(Cl)Cl)cc1)C(=O)O` (stereo not drawn), the inhibition is 26.9% (inactive).

For the compound `CCOc1ccc(C2c3[nH]c4ccccc4c3CCN2Cc2cccn2-c2ncccn2)cc1` (stereo not drawn), the inhibition was 76.2% (active).

For `CC1CCCCC1NC(=O)/C(C#N)=C/C=C/c1ccccc1[N+](=O)[O-]` (stereo not drawn), the inhibition was 99.6% (active).

Take `Cc1ccc(-c2csc(-c3cc(C)on3)n2)cc1`: the inhibition was -47.3% (inactive).

With `COc1cccc(NC(=O)c2cc(S(=O)(=O)N3CCc4ccccc43)cn2C)c1`, the inhibition is 32% (inactive).

On to `CCN(CC(=O)NCc1ccc(Cl)cc1)C(=O)c1c(C)noc1C`, for which the inhibition was 3.48% (inactive).

In the case of `CN(C)CC(O)COc1ccc(C(C)(C)c2ccc(OCC(O)CN(C)C)cc2)cc1` (stereo not drawn), the inhibition is 97.5% (active).

In the case of `COc1ccc(/C=N/Nc2cc(N3CCOCC3)nc(C)n2)c(OC)c1`, the inhibition was 19.1% (inactive).

Take `Cn1c(Nc2cccc(Cl)c2)nc2ccccc21`: the inhibition was -18.1% (inactive).

For the compound `O=C(NN1CCOCC1)c1cccc(F)c1`, the inhibition was 6.11% (inactive).

Consider `COc1ccc(S(=O)(=O)N2CCOCC2)cc1NC(=O)c1ccc(OCC(C)C)c(OC)c1`, for which the inhibition was 38.4% (inactive).

Consider `CC(NC(=O)c1ccco1)C(=O)Nc1nc(-c2ccccn2)cs1` (stereo not drawn), for which the inhibition is 21.9% (inactive).

Consider `Cc1cn(COC/C=C/c2ccccc2)c(=O)[nH]c1=O`, for which the inhibition is 7.02% (inactive).

Turning to `CCOc1cc(NC(=O)c2ccco2)c(OCC)cc1NC(=O)COc1ccccc1`, the inhibition is 55.2% (active).

Take `COc1ccc(CN2[C@@H](CC(=O)O)c3cc(F)ccc3S2(=O)=O)cc1`: the inhibition was -1.99% (inactive).

Take `O=C(CCl)NNc1nc(-c2ccccc2)c2cc(Cl)ccc2n1`: the inhibition is 19.7% (inactive).

`CCOc1ccccc1NC(=O)Cn1nnc(C(=O)NCc2cccs2)c1N`: the inhibition was 61.5% (active).

As to `O=C(CN1C(=O)/C(=C\c2ccccc2F)SC1=S)Nc1nc2ccccc2s1`, the inhibition was -22.4% (inactive).

With `CC(=O)N1C(=O)/C(=C2\SC(=S)N(NC(=O)c3ccc(O)cc3)C2=O)c2ccccc21`, the inhibition is -4.31% (inactive).

With `COc1cc2c(cc1OC)C(C)N(S(=O)(=O)c1cnc(Cl)c(Cl)c1)CC2` (stereo not drawn), the inhibition is 80.7% (active).

For `O=C(COC(=O)c1ccncc1)Nc1ccc2c(c1)OCO2`, the inhibition is -1.34% (inactive).

As to `Cc1ccc(-n2c(SCC(=O)NCCC3=CCCCC3)nc3n[nH]c(C)c3c2=N)cc1Cl`, the inhibition was 28.5% (inactive).

On to `Cc1cc(C(=O)COC(=O)CCCN2C(=O)c3ccccc3C2=O)c(C)n1C`, for which the inhibition is 6.08% (inactive).

In the case of `CCn1cc(CN2CCC(C(=O)Nc3cccc(-c4cccc(Cl)c4)c3)CC2)cn1`, the inhibition is 73% (active).

Consider `Cc1ccccc1-c1ccc(Nc2ccc(C(=O)N3CCOCC3)cc2)nn1`, for which the inhibition was 0.851% (inactive).

Regarding `COC(=O)CN1C(=O)[C@H]2[C@@H](/C=C/c3ccccc3)N3C(=O)CN(CC4CC4)C(=O)[C@@]3(Cc3ccccc3)[C@H]2C1=O`, the inhibition was -8.09% (inactive).

Consider `CCOc1cccc(C(=O)Nc2nnc(-c3cccs3)s2)c1`, for which the inhibition is -36.4% (inactive).

Consider `COc1cc(OC)cc(-c2sc3ccc(OC)cc3c2-c2ccc3cc[nH]c3c2)c1`, for which the inhibition was 13.6% (inactive).

As for `COc1ccc(N2CC(NS(=O)(=O)c3ccc4ccccc4c3)CC2=O)cc1` (stereo not drawn), the inhibition was 4.41% (inactive).

For `COc1ccc(NC(=O)CS(=O)(=O)c2ccccc2)cc1`, the inhibition is -16.7% (inactive).

As for `CCCCC(=O)N1CC2(C)CN(C(=O)CCCC)CC(C)(C1)C2=O`, the inhibition was -4.56% (inactive).

Regarding `Cc1cccc(C(=O)Nc2ccccc2-c2nnn(CC(=O)Nc3ccc4c(c3)OCCO4)n2)c1`, the inhibition was 15.2% (inactive).

As for `Cc1ccc(-n2[nH]c(C)c(/C=N/NC(=O)c3cccc([N+](=O)[O-])c3)c2=O)cc1C`, the inhibition was 72.5% (active).

On to `Oc1ccc(-c2cccc(-c3ccc(O)cc3)c2)cc1`, for which the inhibition is -24.2% (inactive).

Turning to `Cc1cc(Nc2cccc(C)c2C)n2ncnc2n1`, the inhibition was -28.4% (inactive).

For the compound `CC(C)C(=O)Nc1ccc2oc(=O)ccc2c1`, the inhibition was 3.99% (inactive).

With `Cc1ccc(C)c(-n2nnnc2SCC(=O)c2c(N)n(C)c(=O)n(C)c2=O)c1`, the inhibition was 24.7% (inactive).

For the compound `COc1ccccc1N(C)S(=O)(=O)c1ccc(Cl)c(C(=O)N2CCC(C(N)=O)CC2)c1`, the inhibition was -6.16% (inactive).

Take `COc1ccc(C(=O)NCc2nnc(SCC(=O)Nc3cccc(OC)c3)o2)cc1`: the inhibition was 20.2% (inactive).

Regarding `CC(=O)c1ccc(S(=O)(=O)N2CCC3(CC2)OCCO3)cc1`, the inhibition was -6.56% (inactive).

With `O=C(/C=C/c1ccc(Cl)cc1)Nc1ccc(Br)cn1`, the inhibition is 77.5% (active).

In the case of `c1ccc(-c2nccc(-c3ccc(-n4cnc5ccccc54)cc3)n2)nc1`, the inhibition was 28.4% (inactive).

For the compound `COc1cc(/C=N/NC(=O)c2cc(-c3ccccc3C)nc3ccccc23)cc(OC)c1O`, the inhibition is -4.47% (inactive).

With `N#Cc1ncc(C(F)(F)F)cc1Oc1cccnc1`, the inhibition was -4.54% (inactive).

As to `O=C(Nc1ccc2c(c1)OCO2)C1CC1(Cl)Cl` (stereo not drawn), the inhibition is 18% (inactive).

`CC(C)c1cc(C(=O)N/N=C/C(Br)=C/c2ccccc2)n[nH]1`: the inhibition was 66.1% (active).

Take `O=C(NCCN1CCOCC1)c1cc(Sc2cccc(Cl)c2)nc2ccccc12`: the inhibition was -2.97% (inactive).

On to `COCCNC(=O)COc1ccc(N(C)S(=O)(=O)c2ccc3ccccc3c2)cc1`, for which the inhibition is 16.8% (inactive).

On to `O=c1cc(C(F)(F)F)[nH]c(=O)n1C1CCCCC1`, for which the inhibition is -23.2% (inactive).

As to `Cc1noc(C)c1C(=O)NCC1COc2ccccc2O1` (stereo not drawn), the inhibition is 26.4% (inactive).

In the case of `COC(=O)c1c(-c2ccc(C)cc2)csc1N`, the inhibition was 16.7% (inactive).

Regarding `Cc1ccc(OCC(=O)Nc2ccc(NC(=O)c3cccs3)cc2)c(C)c1`, the inhibition was 13.5% (inactive).

`COc1ccc(CCNC(=O)c2cnc(Cl)c(Cl)c2)cc1`: the inhibition was -0.067% (inactive).

Take `COC(=O)C1=C(C(=O)OC)[C@@H]2N(C)c3ccccc3[C@@]23C[C@@H](C(=O)OC)N(C(=O)c2ccco2)C3=N1`: the inhibition is 30% (inactive).

As to `CC(=O)Nc1ccc(S(=O)(=O)Nc2cc(C)cn(Cc3ccc(C)cc3)c2=O)cc1`, the inhibition was 17.7% (inactive).

As to `COc1ccc2[nH]c(C(=O)N/N=C/c3cc(OC)c(OC)c(OC)c3)cc2c1`, the inhibition is 11.4% (inactive).

Turning to `COc1ccccc1CNC(=O)CCCN1C(=O)NC2(CCCC2)C1=O`, the inhibition was 20.4% (inactive).

In the case of `Clc1ccc(C[n+]2cc(-c3ccc(Cl)cc3)n3c2CCC3)cc1`, the inhibition is 31.8% (inactive).

Broadly, the inhibition is the drop in the measured response relative to a control, in per cent.
